# AmpC detergent – blocks E. coli AmpC beta-lactamase in detergent assay. Potency, µM (series often up to 114 µM), hits mostly inhibitors. actives 0.041% (n = 370,000). AmpC hydrolysis of nitrocefin, absorbance 480 nm, 0.01% Triton; also: nearly all actives have a fitted effect of over 25% in size
# Target sequence (P00811 whole entry, looked up): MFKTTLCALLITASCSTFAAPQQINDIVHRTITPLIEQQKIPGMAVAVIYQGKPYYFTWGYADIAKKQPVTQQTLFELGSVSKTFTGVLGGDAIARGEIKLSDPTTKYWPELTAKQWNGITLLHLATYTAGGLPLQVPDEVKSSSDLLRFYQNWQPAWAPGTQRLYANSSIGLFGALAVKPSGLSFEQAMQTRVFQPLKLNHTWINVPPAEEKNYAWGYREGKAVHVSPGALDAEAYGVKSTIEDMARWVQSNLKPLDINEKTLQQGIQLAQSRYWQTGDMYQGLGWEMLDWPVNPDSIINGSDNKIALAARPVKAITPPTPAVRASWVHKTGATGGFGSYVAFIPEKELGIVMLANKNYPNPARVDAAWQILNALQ
#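 20 mM phosphate pH 7.0 + 0.01% (detergent screen) or 0.0001% Triton X-100; 5.3 nM AmpC reagent; cpd preinc 15 min RT; nitrocefin (800 uM stock) to start; A480 q20 s × 4 min; Activity was normalised to no-enzyme and no-compound control wells.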
# VACV Venus inh – vaccinia inhibition (Venus reporter). Vaccinia virus Venus reporter expression, fluorescence. Potency, µM (top dose mostly 36.5 µM), actives largely listed as inhibitors. actives 0.46% (n = 330,000); calls by dose curve; tested in A549 cells; also: nearly all actives have a fitted effect of over 30% in size
# AmpC no deterg – blocks E. coli AmpC beta-lactamase in detergent-free assay; AID 485341; AmpC nitrocefin hydrolysis, absorbance 480 nm, 0.0001% Triton; P00811; Potency, µM (doses to about 57.1 µM), hits mostly inhibitors; actives 0.52% (n = 330,000); also: nearly all actives have a fitted effect of over 20% in size
#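 20 mM phosphate pH 7.0 + 0.01% (detergent screen) or 0.0001% Triton X-100; 5.3 nM AmpC reagent; cpd preinc 15 min RT; nitrocefin (800 uM stock) to start; A480 q20 s × 4 min; Activity was normalised to no-enzyme and no-compound control wells.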
# Vaccinia mCherry – inhibitors of vaccinia virus infection (mCherry reporter signal). Potency, µM (doses to about 36.5 µM), most hits filed as inhibitors. actives 0.63% (n = 310,000). Vaccinia virus mCherry reporter infection, fluorescence. AID 720579; calls by dose curve; tested in A549 cells; also: nearly all actives have a fitted effect of over 35% in size
# SARS PLP yeast – SARS-CoV PLP inhibition in yeast; S. cerevisiae expressing SARS-CoV PLpro, growth rescue; Potency, µM (doses to about 32.9 µM), hits mostly activators; actives 0.19% (n = 330,000); AID 485353; calls by dose curve; also: nearly all actives have a fitted effect of over 55% in size
# Numbers stand for hits; – = inactive; ? = inconclusive; · = not tested or not shown; ! = a repeat was not active; [ ] = remark or other dose. A selection: hits, their analogues and other compounds. The true share with any hit is near 1.3%. Unless noted, calls follow the shape of the dose curve; as a rule, active = well fitted curve in the direction sought with a large enough effect; inconclusive = small, poorly fitted or top-dose-only effect, or another doubt; inactive = no such curve, though single readings can be large; an effect the other way counts as inactive or inconclusive.
SMILES,AmpC detergent,VACV Venus inh,AmpC no deterg,Vaccinia mCherry,SARS PLP yeast
Cc1cc2oc(C(=O)Nc3c(C)n(C)n(-c4ccccc4)c3=O)cc(=O)c2cc1C,–,–,·,–,·
CCCCn1c(/N=C/c2cc(OC)ccc2O)nc2ccccc21,?,3.5µM,–,?,–
Cn1c(C(=O)NCc2cccs2)cc2oc3ccccc3c21,?,–,–,10µM,–
COCCNC(=S)Nc1ccc2nc(N3CCOCC3)cc(C)c2c1,?,·,–,·,–
O=[N+]([O-])c1ccc(S(=O)(=O)N2CCn3cccc3C2c2ccccc2F)cc1 (configuration not stated),–,?,·,11.2µM,·
C=CC1CN2CCC1CC2[C@@H](O)c1ccnc2ccc(OC)cc12 (some centres not stated),·,–,·,–,·
O=C(C=P(c1ccccc1)(c1ccccc1)c1ccccc1)c1ccccc1-c1ccccc1C(=O)C=P(c1ccccc1)(c1ccccc1)c1ccccc1,·,3.5µM,·,?,·
CC[C@H]1OC(=O)C[C@@H](O)[C@H](C)[C@@H](O[C@@H]2O[C@H](C)[C@@H](O)[C@H](N(C)C)[C@H]2O)[C@@H](CCN2C[C@H](C)C[C@H](C)C2)C[C@@H](C)C(=O)/C=C/C(C)=C/[C@@H]1CO[C@@H]1O[C@H](C)[C@@H](O)[C@@H](OC)[C@H]1OC,·,–,·,–,·
O=C(Cn1cc(/C=N/NC(=O)c2ccccc2Br)c2ccccc21)Nc1ccc(F)cc1,–,·,14.1µM,·,–
COCCCNc1cc(C)nc2ccccc12,–,–,–,–,–
CCOc1ccc(NC(=O)CN2CC(c3ccccc3)CC2=O)cc1 (configuration not stated),–,·,2.51µM,·,–
CCCc1ccc(C2C3=C(CC(C)(C)CC3=O)NC3=C2C(=O)c2ccccc23)cc1 (configuration not stated),–,?,–,–,–
CCc1cccc(CC)c1NC(=O)CCS(=O)(=O)c1ccc2c(c1)CCN2C(C)=O,–,–,·,–,·
CCCCC(NC(C)=O)c1nc2ccccc2[nH]1 (configuration not stated),–,–,40µM,–,–
Cc1cnc(-n2ncc(C(=O)NCc3ccncc3)c2C2CC2)nc1-c1cccs1,·,–,·,?,·
CC1(C(=O)NS(=O)(=O)c2cccc(F)c2)CCN1C(=O)C1CCCCC1 (configuration not stated),·,–,·,–,·
CCOC(=O)C1CCCN(c2c(NCCN(CC)c3ccccc3)c(=O)c2=O)C1 (configuration not stated),–,–,22µM,–,–
COc1ccc(/C(O)=C2\C(=O)C(=O)N(Cc3ccco3)C2c2cc(OC)ccc2OC)cc1 (configuration not stated),–,–,–,–,–
Cc1ccc(CNC(=S)Nc2ccc(NS(=O)(=O)c3ccc(C)cc3)cc2)cc1,–,–,2.2µM,–,–
COCCN1CCN(C(=O)c2cnn(-c3ncc4c(n3)-c3ccc(OC)cc3CC4)c2C2CC2)CC1,·,–,·,–,·
O=C(CCS(=O)(=O)c1ccccc1)Nc1nc(-c2ccccn2)cs1,·,?,·,10µM,·
O=C1c2ccccc2C(=O)c2cc(S(=O)(=O)Nc3ccccc3)ccc21,–,–,28µM,–,–
COc1cccc(CNC(=O)c2cnn(-c3ncc4c(n3)-c3ccccc3CCC4)c2C)c1OC,·,–,·,–,·
COC(=O)[C@]12OC[C@]34C([C@@H](O)[C@@H]1O)[C@]1(C)CC(=O)C(O)=C(C)[C@@H]1C[C@H]3OC(=O)[C@H](O)[C@@H]24 (some centres not stated),–,0.891µM,–,?,–
COc1ccc(Cl)cc1N1C(=O)[C@@H]2C[C@H]1CN2Cc1nc2ccccc2nc1C,·,–,·,–,·
SMILES,AmpC detergent,VACV Venus inh,AmpC no deterg,Vaccinia mCherry,SARS PLP yeast
C[C@H]1O[C@@H](O[C@H]2[C@@H](O)C[C@H](O[C@H]3[C@@H](O)C[C@H](O[C@H]4CC[C@@]5(C)[C@H](CC[C@@H]6[C@@H]5CC[C@]5(C)[C@@H](C7=CC(=O)OC7)CC[C@]65O)C4)O[C@@H]3C)O[C@@H]2C)C[C@H](O)[C@@H]1O,–,0.089µM,–,7.1µM,–
NS(=O)(=O)c1ccc(NC(=O)/C=C/c2cn(-c3ccccc3)nc2-c2cccc(Cl)c2)cc1,–,?,2.5µM,–,–
O=C(Cn1cc2c(n1)CCCCC2)NCc1ccccc1,?,–,–,–,–
CCOc1ccc(NC(=S)N(CCc2c(C)[nH]c3ccc(C)cc23)Cc2ccco2)cc1,?,–,?,–,–
COC(=O)C1C(=O)c2c([nH]c(C(=O)OC3CCCCC3)c2C)CC1C (configuration not stated),–,·,–,·,–
COc1ccc([C@H]2C[C@H](O)[C@@H](n3cc(-c4ccc(F)cc4)nn3)CN2Cc2cccs2)cc1,·,10µM,·,10µM,·
COC(=O)c1sc(NC(=S)NC(=O)c2ccc(F)cc2)nc1C,–,·,–,·,–
CC12CCC(C(=O)O)(C/C1=N\O)C2(C)C (configuration not stated),–,–,–,–,11µM!
OCCN1CCN(Cc2ccc3c(c2)CN(Cc2cc4ccccc4o2)CCO3)CC1,·,–,·,–,·
Cn1c(C(=O)NCc2ccccc2)cc2oc3ccccc3c21,–,–,–,5µM,–
NC(=O)C1CCCN(Cc2ccc3c(c2)CN(Cc2cn[nH]c2-c2ccc(F)cc2)CCO3)C1 (configuration not stated),·,–,·,–,·
NC(=O)C(=CNc1nc(-c2ccc(Cl)c(Cl)c2)cs1)C(N)=O,–,·,14.1µM,·,–
Cc1c(C(=O)NCCC2CCCN2C)cnn1-c1nccc(-c2ccccc2F)n1 (configuration not stated),·,–,·,–,·
CCN(c1ccccc1)S(=O)(=O)c1ccc(OC)c(NC(=O)CCc2nc3ccccc3c(=O)[nH]2)c1,?,–,35.5µM,–,–
COc1ccc(CCNC(=S)NC(=O)c2ccccc2)cc1C,–,–,11µM,–,–
CC(=O)[C@H]1CCC2C3CC[C@H]4C[C@@H](O)CC[C@]4(C)C3CC[C@@]21C (some centres not stated),·,–,–,–,–
CC[n+]1ccc(C[n+]2ccccc2)c2ccccc21,32µM,–,?,–,–
Cn1c(SCC2CCCO2)nnc1C1CCN(Cc2ccc(-c3cccc(Cl)c3)o2)CC1 (configuration not stated),·,–,·,–,·
O=[N+]([O-])c1ccc(-c2nc(Cl)c3c(n2)CCCC3)o1,·,?,·,11µM,·
COC(=O)C1C(=O)C(C(=O)c2ccccc2)C(=O)CC1(C)C (configuration not stated),–,·,–,·,–
CCCOc1ccc(C(=O)Nc2nc(C)c(Cc3ccc4c(c3)OCO4)s2)cc1,–,10µM,–,?,–
CC(NC(=O)CCC(=O)Nc1ccccc1O)c1ccccc1 (configuration not stated),·,–[7.34 µM],·,–[7.34 µM],·
CCn1c(=O)cc(SCC(=O)Nc2ccc(C)cn2)c2ccccc21,–,10µM,–,?,–
COc1ccc(Br)cc1C1NC(c2ccc3c(c2)OCO3)=CC(c2ccccc2O)N1 (configuration not stated),·,–,·,–,·
Cc1nn(C)cc1C1C(C#N)=C(N)N(c2ccc(F)c([N+](=O)[O-])c2)C2=C1C(=O)CCC2 (configuration not stated),–,?,–,10µM,–
NC(=Nc1nc(-c2ccccn2)cc2ccccc12)c1ccccn1,·,?,·,0.32µM,·
O=C1/C(=C/c2ccccc2)C[C@@]2(O)[C@H]3Cc4ccc(O)c5c4[C@@]2(CCN3CC2CC2)C1O5 (some centres not stated),·,10µM,–,?,–

# Screening results deposited in PubChem BioAssay by National Center for Advancing Translational Sciences (NCATS).
